“And” between values parts separate entries of the source, which are not always exact repeats. Equal entries are not always repeated. Compounds without any hit were thinned out: in the full panel of roughly 83,000, 20% have a hit.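 Interpretation: 100, growth as untreated; towards 0, rising growth inhibition; 0, no net growth; 0 to -100, cell death. Compounds scoring below 10 were considered active.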 Unmarked numbers belong to inactive results. The source made the active and inactive calls.
Test system: MDA-MB-468 breast
Test: NCI-60 one-dose screen, 48 h (100 = growth as untreated, 0 = no growth, -100 = all killed)
Settings: 10 µM unless noted

| Compound | growth |
| --- | --- |
| Cc1cc(NC(=O)Nc2cccc3ccccc23)no1 | 107% |
| COC(=O)C(C)NS(=O)(=O)/N=C1\NC(=O)NC1=C(Cl)Cl (stereo not given) | 91.4% |
| C=C(C)[C@@H]1CC[C@]2(C)[C@H](CC=C3[C@@H]4[C@H](C)[C@@H](C)CC[C@]4(CO)CC[C@]32C)[C@@]1(C)CCCN | -54.7% (active) |
| NC(=O)C1CCCN(Cc2c[nH]c3ccccc23)C1 (stereo not given) | 97.7% |
| CC1OC(O[C@@H]2[C@H](O)C(CO)OC(O[C@H]3COC(O[C@H]4CC[C@]5(C)[C@H]6CC[C@]78OC[C@@]9(CC[C@](C)(C=O)C[C@H]97)C(=O)C[C@@]8(C)[C@]6(C)CC[C@H]5C4(C)C)[C@@H](O)[C@@H]3O)[C@H]2OC2OC[C@@H](O)[C@@H](O)[C@@H]2O)[C@@H](O)[C@@H](O)[C@H]1O (stereo not given in full) | 104% |
| CC(=O)c1cccc(OC(=O)c2ccccc2)c1 | 104% |
| CCCOC(=O)n1cccc1 | 106% |
| O=C(Cn1c2ccccc2c2ccncc21)N/N=C\c1ccc2ccccc2c1 | 19.7% |
| O=[N+]([O-])c1cc(Cl)c2[nH]c3c(Cl)cc([N+](=O)[O-])cc3c2c1 | -17.9% (active) |
| Cc1cc(C(NC(=O)CCCCCNc2cccc3c2C(=O)N(C2CCC(=O)NC2=O)C3=O)c2cccnc2)c(O)c2ncccc12 (stereo not given) | -8.72% (active) |
| Cc1nc(N)sc1-c1ccnc(Nc2ccc(N3CCOCC3)cc2)n1 | 34.1% |
| O=C(OCC(O)C1OC(c2ccccc2)OC(COC(=O)c2ccccc2)C1O)c1ccccc1 (stereo not given) | 100% |
| CSc1nc2ccccc2cc1/C=[N+](\[O-])c1ccccc1 | 88% |
| CCOC(=O)C1=C(C)NC(SCc2nnc(-c3ccc(Cl)cc3)o2)=NC1c1ccc(Cl)cc1 (stereo not given) | 48.9% |
| CC(Nc1c(C#N)cnc2ccc(-c3cnc(N)nc3)cc12)c1ccccc1 (stereo not given) | -9.18% (active) |
| Clc1ccc2oc3c(NCCCn4ccnc4)c4ccccc4nc3c2c1 | 51.6% |
| Clc1ccc2c(c1)C(Br)c1cc(Cl)cc(Cl)c1-2 (stereo not given) | 96.7% |
| Cc1nn(-c2ccccc2)c2nc3nc4c(c(N)c3c(-c3ccc(Cl)cc3)c12)CCCC4 | 104% |
| CCSc1nnc2c3cc(Br)ccc3n(C)c2n1 | 115% |
| CN1CCN(Cc2ccc(NC(=O)c3cncc(C#Cc4cnc5ccc(N6CCSCC6)nn45)c3)cc2C(F)(F)F)CC1 | -74.2% (active) |

| Compound | growth |
| --- | --- |
| Cc1ccc(-c2nnc(SCc3ccc(O)c4ncccc34)n2-c2ccccc2)cc1 | 9.08% (active) |
| CCN(CC)CCCNC(=O)c1ccc(N)cc1O | 85.7% |
| Cc1nnc(NS(=O)(=O)c2ccc(N=Nc3ccc(N)nc3N)cc2)s1 | 120% and 132% |
| O=C1[C@@H]2Cc3c([nH]c4ccccc34)[C@@H](c3ccc(Cl)cc3)N2C(=O)CN1C1CCN(Cc2c(F)cccc2F)CC1 | 40.3% |
| Clc1ccc2c(NCCN3CCN(c4ccnc(N5CCCC5)n4)CC3)ccnc2c1 | -4.71% (active) |
| CCOC(=O)c1nn(-c2ccc(C)cc2)c(=O)c2c(N)c(C#N)c(-c3ccc(OC)cc3)cc12 | 102% |
| CC(C)C[C@H]1C(=O)O[C@H](C(C)C)C(=O)N(C)[C@@H](C(C)C)C(=O)O[C@H](C(C)C)C(=O)N(C)[C@@H](C(C)C)C(=O)O[C@H](C(C)C)C(=O)N1C | -7.13% (active) |
| COc1cc(/C=C/C(=O)c2ccc(C(F)(F)F)cc2)ccc1Oc1nc(NCCO)nc(N2CCOCC2)n1 | 85.6% |
| O=C(OC[C@@H]1CO1)c1cccc2c(=O)c3ccccc3[nH]c12 | -52% (active) |
| O=C(Nc1ccc(Cl)c(Cl)c1)Nc1c(Oc2ccc(Cl)c(Cl)c2)ccc(Cl)c1S(=O)(=O)O | -5.92% (active) |
| Nc1cc(-c2c[nH]c3ccc(Br)cc23)nc2cc(-c3c[nH]c4ccc(Br)cc34)nn12 | -4.03% (active) |
| COc1cc(NC(C)CCCN)c2nc(C)ccc2c1Oc1ccc(F)cc1 (stereo not given) | 57.3% |
| C=CC(=O)Nc1cc2c(Nc3ccc(F)c(Cl)c3)ncnc2cc1OCCCN1CCOCC1 | -31.5% (active) |
| CCN1C(=S)N(c2ccccc2)C2C1NN=c1s/c(=C3\C(=O)N(C(C)C)c4ccccc43)c(=O)n12 (stereo not given) | 94.5% |
| COc1cc2cc(Oc3ccc(NC(=O)c4cc(C(F)(F)F)cc(C(F)(F)F)c4)cc3)c(C)nc2cc1OCCN1CCOCC1 | 66.9% |
| COc1ccc(Nc2cc(C)nc(NCc3ccccc3)n2)cc1 | 49.9% |
| CN1CCN(Cc2ccc(NC(=O)c3cncc(C#Cc4cncn5ccnc45)c3)cc2C(F)(F)F)CC1 | 125% |
| CC(=O)N1N=C(c2ccc(-n3ccc(C(F)(F)F)n3)c(F)c2)CC1c1ccc[nH]1 (stereo not given) | 117% |
| CCC/C=C/C=C/C(=O)N[C@@H](Cc1cc(F)cc(F)c1)C(=O)N[C@@H]1C(=O)N2CCC[C@H]2C(=O)N2CCCC[C@H]2C(=O)N[C@@H](C)C(=O)N2C[C@H](C)C[C@H]2C(=O)O[C@H]1C | -0.457% (active) |
| O=C1C(=O)/C(=C/c2ccccc2)CCCCCC/C1=C/c1ccccc1 | 65.7% |

Reference: PubChem BioAssay (NCI)
